This is a sample that favours compounds with a hit; in the whole collection about 12% have one here.
TDP1 inh – qHTS Assay for Inhibitors of Tyrosyl-DNA Phosphodiesterase (TDP1) | recombinant TDP1, AlphaScreen DNA substrate cleavage | Potency, µM (highest dose often 130 µM), for the others: top-dose activity change, negative = inhibition, actives largely listed as inhibitors | 350,000 tested, 0.28% active | Tyrosyl-DNA phosphodiesterase 1 (Homo sapiens), Q9NUW8; also: % is scaled to controls: 0 for no effect and ±100 for the full control effect; nearly all actives have a fitted effect of over 40% in size
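Steps: enzyme plus compound, 15 min RT; add biotin/phosphotyrosine-FITC oligonucleotide (15 nM final), react 5 min; add donor/acceptor beads (10 ug/ml final), 10 min; read AlphaScreen. Tdp1 at 1 nM final.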
BAZ2B block – qHTS Assay for Inhibitors of BAZ2B. 360,000 tested, 4.4% active. Potency, µM (titrated, usually from 114 µM), without a hit: at the highest dose activity change, negative = inhibition, actives largely listed as inhibitors. Bromodomain adjacent to zinc finger domain protein 2B (Homo sapiens), Q9UIF8. AlphaScreen BAZ2B-H3K14Ac peptide displacement; also: % is scaled to controls: 0 for no effect and ±100 for the full control effect; nearly all actives have a fitted effect of over 60% in size
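AlphaScreen displacement of biotin-H3(5-23)K14Ac peptide (50 nM final) from BAZ2B (50 nM final) in PBS pH 7.4, 0.01% Tween-20; complex preformed 30 min RT, then compounds (top 110 uM) 30 min RT, beads 20 min dark.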
Sfp inh – qHTS Assay for Inhibitors of Bacillus subtilis Sfp phosphopantetheinyl transferase (PPTase); AID 1490, 2009; 4'-phosphopantetheinyl transferase ffp (Bacillus subtilis), Q9F4F7; Biochemical Sfp PPTase activity, qHTS; Potency, µM, without a hit: largest response in the series, negative = inhibition, hits mostly inhibitors; 310,000 tested, 3.5% active;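 also: the enzyme is Sfp with the accession as filed and its product quenches rhodamine fluorescence; 0% = enzyme reaction without inhibitor and -100% = no enzyme wells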
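Reaction rates are the 30-min fluorescence difference (ex 525, em 598 nm) in wells containing 15 nM Sfp, 5 uM rhodamine-CoA and 12.5 uM BHQ-2-YbbR at pH 7.6 with 10 mM MgCl2.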
HP1b binding inh – HTS for Inhibitors of HP1-beta Chromodomain Interactions with Methylated Histone Tails | Chromobox protein homolog 1 (Homo sapiens), P83916 | 390,000 tested, 0.56% active | AID 540317, 2011 | AlphaScreen HP1-beta / biotin-H3K9me3 peptide binding | Potency, µM (top dose mostly 114 µM), without a hit: top-dose activity change, negative = inhibition, actives largely listed as inhibitors; also: nearly all actives have a fitted effect of over 70% in size
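HP1-beta protein (50 nM final) preincubated 30 min at room temperature with biotinylated H3(1-18)K9me3 peptide (50 nM) in PBS pH 7.4, 0.01% Tween-20, then compound added for 30 min. AlphaScreen streptavidin donor/nickel chelate acceptor beads (10 ug/mL final), 30 min dark, luminescence read.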
JMJD2A Tudor – qHTS Assay for Inhibitors of JMJD2A-Tudor Domain; AlphaScreen JMJD2A-Tudor / H3K4me3 peptide binding; 390,000 tested, 4.4% active; Lysine-specific demethylase 4A (Homo sapiens), O75164; Potency, µM (top dose mostly 114 µM), for the others: top-dose activity change, negative = inhibition, usual class: inhibitors; also: % is scaled to controls: 0 for no effect and ±100 for the full control effect; nearly all actives have a fitted effect of over 50% in size
Target sequence (O75164 whole entry, looked up, the tested form may be a part): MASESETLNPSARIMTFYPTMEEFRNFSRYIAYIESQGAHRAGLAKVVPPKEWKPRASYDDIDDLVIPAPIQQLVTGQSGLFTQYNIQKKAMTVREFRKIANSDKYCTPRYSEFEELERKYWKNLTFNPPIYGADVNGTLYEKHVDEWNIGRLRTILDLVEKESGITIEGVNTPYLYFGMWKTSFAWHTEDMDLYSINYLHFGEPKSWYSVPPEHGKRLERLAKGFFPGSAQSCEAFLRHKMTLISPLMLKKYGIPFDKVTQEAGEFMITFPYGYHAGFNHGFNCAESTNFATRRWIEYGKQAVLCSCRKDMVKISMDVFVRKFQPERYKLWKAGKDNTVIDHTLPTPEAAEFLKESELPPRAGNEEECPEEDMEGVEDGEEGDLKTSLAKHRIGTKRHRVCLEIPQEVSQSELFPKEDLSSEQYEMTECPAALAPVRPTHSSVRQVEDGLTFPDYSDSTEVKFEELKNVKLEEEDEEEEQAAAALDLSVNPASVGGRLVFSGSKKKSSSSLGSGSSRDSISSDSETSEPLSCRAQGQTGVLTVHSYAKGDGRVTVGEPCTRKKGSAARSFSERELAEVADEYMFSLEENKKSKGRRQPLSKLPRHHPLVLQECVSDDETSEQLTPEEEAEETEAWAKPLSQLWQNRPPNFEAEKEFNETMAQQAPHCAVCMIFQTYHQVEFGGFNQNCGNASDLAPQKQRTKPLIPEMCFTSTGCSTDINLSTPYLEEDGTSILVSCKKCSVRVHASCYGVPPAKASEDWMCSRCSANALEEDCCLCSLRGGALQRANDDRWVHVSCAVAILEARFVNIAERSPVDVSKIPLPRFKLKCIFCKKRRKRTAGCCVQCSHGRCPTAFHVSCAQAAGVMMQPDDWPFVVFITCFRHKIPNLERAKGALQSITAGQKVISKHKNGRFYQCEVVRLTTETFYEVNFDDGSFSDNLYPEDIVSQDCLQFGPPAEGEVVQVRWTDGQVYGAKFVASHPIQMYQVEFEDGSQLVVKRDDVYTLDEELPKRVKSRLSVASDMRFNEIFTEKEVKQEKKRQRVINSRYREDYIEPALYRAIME
G9a inh – qHTS Assay for Inhibitors of Histone Lysine Methyltransferase G9a; Histone-lysine N-methyltransferase EHMT2 (Homo sapiens), Q96KQ7; G9a H3K9 monomethylation, AlphaScreen, 2 h; Potency, µM (doses to about 102 µM), for inactives: top-dose activity, negative = inhibition, most hits filed as inhibitors; 350,000 tested, 8.8% active; AID 504332, 2011; also: % is scaled to controls: 0 for no effect and ±100 for the full control effect; nearly all actives have a fitted effect of over 75% in size
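AlphaScreen detection with an anti-monomethyl H3K9 antibody quantified product after a 2 h room-temperature reaction containing 500 nM biotinylated H3K9 peptide, 20 µM SAM and 20 nM enzyme, which had been preincubated 15 min with compound.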
An asterisk follows results filed as active; u = inconclusive; x = no result shown; ! = a repeat was not active; [ ] = remark or other dose. Calls follow the shape of the dose curve; as a rule, active = well fitted curve in the direction sought with a large enough effect; inconclusive = small, poorly fitted or top-dose-only effect, or another doubt; inactive = no such curve, though single readings can be large; an effect the other way counts as inactive or inconclusive. Potency is read from the fitted curve at half-maximal effect.

SMILES	TDP1 inh	BAZ2B block	Sfp inh	HP1b binding inh	JMJD2A Tudor	G9a inh
Cc1cccc(C(=O)Nc2ccc(Cl)cc2C(=O)c2ccccc2)c1	5.9%	-0.9%	-2.5%	23.1%	0.0%	-16.5%[59 µM]
COc1ccc(CN2CCN(c3ccccc3)CC2)c(C)c1C	5.0%	50.1µM*	u	u	3.98µM*	11.2µM*
Cc1ccc(/C=C2/C(=O)NC(=O)N(C)C2=O)cc1	-5.9%	-33.3%	u	20.3%	-14.4%	-26.5%[59 µM]
COc1ccc(OCC(=O)N2CCN(C/C=C/c3ccccc3)CC2)cc1	1.2%	-26.9%	12.9%	41.9%	-29.2%	3.9%
FC(F)(F)c1ccccc1CCN1CCNCC1	x	-28.7%	-8.4%	26.2%	-25.3%	u
O=C(O)c1nn(Cc2ccc(Cl)cc2Cl)c2ccccc12	-9.9%[56.1 µM]	0.8%	4.8%	31.1%	-10.3%	2.24µM*!
CCC(C)n1c(O)c(/C=N/NC(=O)c2ccncc2)c(=O)[nH]c1=S (stereo unspecified)	8.0%	56.2µM*	10.9%	48.3%	u	22.0%[59 µM]
CCOC(=O)c1ccc(N2C(=O)c3n[nH]c(-c4cccs4)c3C2c2ccc(OC)cc2OC)cc1 (stereo unspecified)	7.0%	x	x	2.5%	u	-2.1%[59 µM]
CC[C@H](C)[C@H](NC(=O)CN)C(=O)N[C@@H](CC(C)C)C(=O)NCC(=O)N[C@@H](Cc1ccccc1)C(=O)N[C@H](C(=O)N[C@@H](Cc1ccccc1)C(=O)N[C@H](C(=O)N[C@@H](CC(C)C)C(=O)O)[C@@H](C)O)C(C)C	6.2%	x	6.5%	x	x	x
Cc1cc(OC(=O)N(C)C)nn1C(=O)N(C)C	5.6%	x	-10.8%	x	x	x
COc1ccc(OC)c(CN2CCN(C(=O)COc3cccc(C)c3)CC2)c1	-5.1%	u	u	u	3.55µM*	7.08µM*
CC(CNC(=O)c1cccnc1)NC(=O)c1cccnc1 (stereo unspecified)	2.7%	x	2.0%	x	x	u
CC(=O)OCOCC(=O)OCO[P+](=O)C(OCOC(C)=O)c1cc([N+](=O)[O-])ccc1Oc1ccc(Br)cc1 (stereo unspecified)	1.2%	x	18.3%	x	x	14.3%[59 µM]
c1cncc(CNC2=NCCCCC2)c1	-2.1%	79.4µM*	7.5%	4.1%	-12.1%	u
COc1ccc(N2C(=O)/C(=C/c3ccc(OC)c(OC)c3)C(=O)NC2=S)cc1	x	-29.9%	-94.0%	u	56.2µM*	x
O=c1[nH]c(=S)[nH]c(O)c1N=Nc1ccc(OC(F)F)cc1	1.6%	-18.4%	-3.6%	34.8%	-17.7%	-41.7%
COc1ccc(OC)c(CCNCc2c(C(=O)O)c(C)n(Cc3ccc(F)cc3Cl)c2C)c1	10.1%	50.1µM*	x	15.6%	u	-27.1%[59 µM]
O=C(N/N=C/c1c(O)n(Cc2ccc(F)cc2)c(=S)[nH]c1=O)c1ccncc1	9.4%	79.4µM*	-16.1%	13.4%	100µM*	x
CC(=O)c1ccc2c(c1)OCO2	8.2%	-1.0%	-0.5%	35.0%	-12.2%	-45.7%
COc1cccc(N2C(=O)NC(=O)/C(=C/c3ccc4c5c(cccc35)CC4)C2=O)c1	1.8%	50.1µM*	56.2µM*	x	x	10µM*
COC(=O)c1c(NC(=O)C2CC=CCC2C(=O)O)sc2c1CCCCC2 (stereo unspecified)	x	u	-6.2%	u	-32.4%	x
O=[N+]([O-])c1cccnc1N1CCCNCC1	x	-3.4%	10.2%	9.8%	-16.8%	44.7µM*
COc1ccccc1CN1CCN(C(=O)COc2cccc(C)c2)CC1	-5.2%	50.1µM*	-24.7%	u	31.6µM*	u
COc1ccc(N=C(C)c2c(O)[nH]c(=O)[nH]c2=O)cc1	x	-21.8%	9.9%	44.3%	-3.2%	-11.5%[59 µM]
CC(Cc1cccc(C(F)(F)F)c1)NCCCc1ccccc1 (stereo unspecified)	1.2%	x	-0.9%	x	x	16.3%[59 µM]
SMILES	TDP1 inh	BAZ2B block	Sfp inh	HP1b binding inh	JMJD2A Tudor	G9a inh
CCCC[C@@H](C)[C@@H](OC(=O)C[C@@H](CC(=O)O)C(=O)O)[C@H](C[C@@H](C)C[C@H](O)CCCC[C@@H](O)C[C@H](O)[C@H](C)N)OC(=O)C[C@H](CC(=O)O)C(=O)O	12.2%	x	32.7%	x	x	17.8%[59 µM]
O=c1[nH]sc2cc(F)ccc12	5.7%	44.7µM*	3.16µM*	u	22.4µM*	1.58µM*
NCC[C@H](O)C(=O)N[C@H]1C[C@@H](N)[C@@H](O[C@H]2O[C@@H](CN)[C@@H](O)[C@@H](O)[C@@H]2N)[C@@H](O[C@H]2O[C@@H](CO)[C@@H](O)[C@@H]2O)[C@@H]1O	6.7%[21 µM]	x	7.9%	x	x	2.9%[5.15 µM]
O=C1CS[C@@H](c2ccccc2Cl)c2cc(Cl)ccc2N1	10.7%	x	-2.0%	x	x	x
CCOC(=O)COc1ccc(/C=C2\C(=O)NC(=S)N(c3ccc(OC)cc3)C2=O)cc1OC	x	u	44.7µM*	11.0%	35.5µM*	u
CCN1C(=O)NC(=O)/C(=C\c2cn(CC(=O)O)c3ccccc23)C1=O	x	-14.0%	2.4%	x	x	8.5%[2.33 µM]
CCOc1ccccc1N1C(=O)NC(=O)/C(=C/c2ccc3c4c(cccc24)CC3)C1=O	0.0%	50.1µM*	56.2µM*	31.3%	79.4µM*	27.3%[0.501 µM]
O=CC(Br)P(=O)(N1CCOCC1)N1CCOCC1 (stereo unspecified)	-10.7%	-6.3%	25.1µM*	-23.2%	-16.3%	x
COc1cc2c(cc1OC)-c1c(OC)c(OC)cc3c1[C@H](C2)[N+](C)(C)CC3	1.3%	-30.4%	-0.1%	-5.6%	u	14.1µM*
CCCCOCC1CO1 (stereo unspecified)	-11.0%	x	x	x	x	x
CCCn1cc2c3c(cccc31)C1CC(C)CN(C)C1C2 (stereo unspecified)	x	-24.7%	10.0%	x	x	u
CSc1nc(N)c(N=Nc2ccc([As](=O)(O)O)cc2)c(=O)[nH]1	-2.5%	-18.3%	2.82µM*	40.6%	u	8.91µM*
Oc1cc(O)c2c(c1)OC(c1cc(O)c(O)c(O)c1)C(O)C2 (stereo unspecified)	15.8µM*	x	-77.3%	x	x	u
COCc1cc(C)c(C#N)c(=S)[nH]1	3.2%	u	10µM*	u	7.94µM*	x
COC(=O)c1ccc(N2C(=O)CC(N3CCC(n4c(=O)[nH]c5ccccc54)CC3)C2=O)cc1 (stereo unspecified)	8.8%	-0.7%	-0.4%	44.1%	-25.0%	u
Cc1ccc(O)cc1C	4.8%	x	x	x	x	x

Source: PubChem (National Center for Advancing Translational Sciences (NCATS))
